Measurements as given in PubChem BioAssay (NCI).
The panel holds about 79,000 compounds, 15% with a hit somewhere; the sample as a whole holds those more often. A number with no mark means an inactive call. The source made the active and inactive calls. Cut-off read from the data, not from the text of the source: active = growth inhibition above about 70%; inactive = the rest.

Tests used:
[1] = NCI Yeast Anticancer Drug Screen. Data for the rad50 strain (AID 155);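 note: 0% = growth of vehicle-only cultures of the same strain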; details: S. cerevisiae rad50 strain growth inhibition, hits give high values
Method in brief: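 Yeast carrying a defined DNA repair defect were exposed to test compounds, and growth was compared with vehicle-treated controls to give percent inhibition.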

[2] = NCI Yeast Anticancer Drug Screen. Data for the mec2-1 strain (AID 157); details: S. cerevisiae mec2-1 strain, hits give high values
Method in brief: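 Cells of the genetically defined mec2-1 yeast strain are incubated with test compound. Inhibition of growth is calculated against vehicle-treated controls.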

[3] = NCI Yeast Anticancer Drug Screen. Data for the sgs1 mgt1 strain (AID 161);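 note: 0% = growth of cultures given vehicle only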; details: S. cerevisiae sgs1 mgt1 strain, hits give high values
Method in brief: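 Mutant yeast exposed to compound; growth scored against vehicle-only wells.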

[4] = NCI Yeast Anticancer Drug Screen. Data for the cln2 rad14 strain (AID 165);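 note: 0% = growth equal to vehicle treated cultures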; details: S. cerevisiae cln2 rad14 strain, hits give high values
Method in brief: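 The screen exposed genetically defined yeast (cln2 rad14) to test compounds and scored growth inhibition relative to vehicle-treated controls.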

[5] = NCI Yeast Anticancer Drug Screen. Data for the bub3 strain (AID 167); details: S. cerevisiae bub3 mutant strain, hits give high values
Method in brief: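 Compounds were applied to a genetically altered yeast strain carrying a cell-cycle control defect. Growth inhibition was scored against vehicle-treated controls.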

[6] = NCI Yeast Anticancer Drug Screen. Data for the mlh1 rad18 strain (AID 175); details: S. cerevisiae mlh1 rad18 strain growth inhibition, hits give high values
Method in brief: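 Compound-treated yeast growth, normalised to vehicle controls. Strain bears defined DNA repair mutations.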

[7] = at 5.0 µM (retest, dose inferred, filed as 0.5)
[8] = at 50.0 µM (retest, dose inferred, filed as 5.0)

COC(=O)C1ON(c2ccccc2)C2c3ccccc3-c3ccccc3C12 (stereo not given)
growth inhibition [1, 7]: 31%
growth inhibition [1, 8]: 63%
growth inhibition ([1]; at 50.0 µM): 58.2%
growth inhibition [2, 7]: 27%
growth inhibition [2, 8]: 62%
growth inhibition ([2]; at 50.0 µM): 18.9%
growth inhibition [3, 7]: 45%
growth inhibition [3, 8]: 76% (active)
growth inhibition ([3]; at 50.0 µM): 61.3%
growth inhibition [4, 7]: 14%
growth inhibition [4, 8]: 67%
growth inhibition ([4]; at 50.0 µM): 50%
growth inhibition [5, 7]: 33%
growth inhibition [5, 8]: 86% (active)
growth inhibition ([5]; at 50.0 µM): 67.2%
growth inhibition [6, 7]: 42%
growth inhibition [6, 8]: 68%
growth inhibition ([6]; at 50.0 µM): 75% (active)

O=C(CBr)OC1CCCCC1
growth inhibition [1, 7]: 73% (active)
growth inhibition [1, 8]: 97% (active)
growth inhibition ([1]; at 50.0 µM): 91% (active)
growth inhibition [2, 7]: 41%
growth inhibition [2, 8]: 98% (active)
growth inhibition ([2]; at 50.0 µM): 69.4%
growth inhibition [3, 7]: 55%
growth inhibition [3, 8]: 98% (active)
growth inhibition ([3]; at 50.0 µM): 87.4% (active)
growth inhibition [4, 7]: 24%
growth inhibition [4, 8]: 80% (active)
growth inhibition ([4]; at 50.0 µM): 10.9%
growth inhibition [5, 7]: 60%
growth inhibition [5, 8]: 97% (active)
growth inhibition ([5]; at 50.0 µM): 75.8% (active)
growth inhibition [6, 7]: 69%
growth inhibition [6, 8]: 98% (active)
growth inhibition ([6]; at 50.0 µM): 90.4% (active)

c1ccc(N=c2snc(-c3ccccc3)s2)cc1
growth inhibition [1, 7]: 2%
growth inhibition [1, 8]: 2%
growth inhibition ([1]; at 50.0 µM): 91.1% (active)
growth inhibition [2, 7]: -3%
growth inhibition [2, 8]: -2%
growth inhibition ([2]; at 50.0 µM): 46.8%
growth inhibition [3, 7]: 4%
growth inhibition [3, 8]: 3%
growth inhibition ([3]; at 50.0 µM): 73.5% (active)
growth inhibition [4, 7]: 3%
growth inhibition [4, 8]: -2%
growth inhibition ([4]; at 50.0 µM): 6.4%
growth inhibition [5, 7]: -4%
growth inhibition [5, 8]: 2%
growth inhibition ([5]; at 50.0 µM): 82.5% (active)
growth inhibition [6, 7]: 5%
growth inhibition [6, 8]: 6%
growth inhibition ([6]; at 50.0 µM): 80.2% (active)

O=c1[nH]c2ccccc2n1C1CCN(CCCC(c2ccc(F)cc2)c2ccc(F)cc2)CC1
growth inhibition [1, 7]: -10%
growth inhibition [1, 8]: 34%
growth inhibition ([1]; at 50.0 µM): -14.8%
growth inhibition [2, 7]: 12%
growth inhibition [2, 8]: 11%
growth inhibition ([2]; at 50.0 µM): -11.4%
growth inhibition [3, 7]: 4%
growth inhibition [3, 8]: 83% (active)
growth inhibition ([3]; at 50.0 µM): 48.7%
growth inhibition [4, 7]: -7%
growth inhibition [4, 8]: -4%
growth inhibition ([4]; at 50.0 µM): -24%
growth inhibition [5, 7]: -2%
growth inhibition [5, 8]: 10%
growth inhibition ([5]; at 50.0 µM): 72.9% (active)
growth inhibition [6, 7]: 14%
growth inhibition [6, 8]: 92% (active)
growth inhibition ([6]; at 50.0 µM): 63.8%

Oc1c(Cl)c(Cl)c(O)c(Cl)c1Cl
growth inhibition [1, 7]: 65%
growth inhibition [1, 8]: 97% (active)
growth inhibition ([1]; at 50.0 µM): 99.2% (active)
growth inhibition [2, 7]: 35%
growth inhibition [2, 8]: 99% (active)
growth inhibition ([2]; at 50.0 µM): 99.3% (active)
growth inhibition [3, 7]: 37%
growth inhibition [3, 8]: 99% (active)
growth inhibition ([3]; at 50.0 µM): 99.1% (active)
growth inhibition [4, 7]: -2%
growth inhibition [4, 8]: 80% (active)
growth inhibition ([4]; at 50.0 µM): 95.7% (active)
growth inhibition [5, 7]: 64%
growth inhibition [5, 8]: 97% (active)
growth inhibition ([5]; at 50.0 µM): 99.1% (active)
growth inhibition [6, 7]: 47%
growth inhibition [6, 8]: 98% (active)
growth inhibition ([6]; at 50.0 µM): 98.8% (active)

Oc1cc(Cl)c(Cl)cc1Cl.[Cu+2]
growth inhibition [1, 7]: 78% (active)
growth inhibition [1, 8]: 96% (active)
growth inhibition ([1]; at 50.0 µM): 99% (active)
growth inhibition [2, 7]: 45%
growth inhibition [2, 8]: 98% (active)
growth inhibition ([2]; at 50.0 µM): 98.9% (active)
growth inhibition [3, 7]: 48%
growth inhibition [3, 8]: 70% (active)
growth inhibition ([3]; at 50.0 µM): 99.3% (active)
growth inhibition [4, 7]: 21%
growth inhibition [4, 8]: 98% (active)
growth inhibition ([4]; at 50.0 µM): 97.7% (active)
growth inhibition [5, 7]: 97% (active)
growth inhibition [5, 8]: 97% (active)
growth inhibition ([5]; at 50.0 µM): 99% (active)
growth inhibition [6, 7]: 91% (active)
growth inhibition [6, 8]: 97% (active)
growth inhibition ([6]; at 50.0 µM): 99.2% (active)

O=C(O)c1ccccc1.[Zn+2]
growth inhibition [1, 7]: 1%
growth inhibition [1, 8]: -5%
growth inhibition ([1]; at 50.0 µM): 19.4%
growth inhibition [2, 7]: 3%
growth inhibition [2, 8]: -10%
growth inhibition ([2]; at 50.0 µM): 8.6%
growth inhibition [3, 7]: 4%
growth inhibition [3, 8]: 9%
growth inhibition ([3]; at 50.0 µM): 15.5%
growth inhibition [4, 7]: -3%
growth inhibition [4, 8]: -21%
growth inhibition ([4]; at 50.0 µM): -74.6%
growth inhibition [5, 7]: -8%
growth inhibition [5, 8]: -1%
growth inhibition ([5]; at 50.0 µM): 45.6%
growth inhibition [6, 7]: 6%
growth inhibition [6, 8]: 10%
growth inhibition ([6]; at 50.0 µM): 1.9%

CCCCCCCCCCC(=O)O.[Pb]
growth inhibition [1, 7]: -14%
growth inhibition [1, 8]: 2%
growth inhibition ([1]; at 50.0 µM): 55.5%
growth inhibition [2, 7]: -10%
growth inhibition [2, 8]: 6%
growth inhibition ([2]; at 50.0 µM): 5.05%
growth inhibition [3, 7]: -7%
growth inhibition [3, 8]: 9%
growth inhibition ([3]; at 50.0 µM): 38.5%
growth inhibition [4, 7]: -2%
growth inhibition [4, 8]: -1%
growth inhibition ([4]; at 50.0 µM): 14.2%
growth inhibition [5, 7]: -1%
growth inhibition [5, 8]: -4%
growth inhibition ([5]; at 50.0 µM): -16.1%
growth inhibition [6, 7]: -5%
growth inhibition [6, 8]: -12%
growth inhibition ([6]; at 50.0 µM): 68.2%

CCOC(=O)C(Cl)Cl
growth inhibition [1, 7]: -1%
growth inhibition [1, 8]: 0%
growth inhibition ([1]; at 50.0 µM): -32.4%
growth inhibition [2, 7]: 3%
growth inhibition [2, 8]: -2%
growth inhibition ([2]; at 50.0 µM): -2.7%
growth inhibition [3, 7]: 0%
growth inhibition [3, 8]: -2%
growth inhibition ([3]; at 50.0 µM): -5.25%
growth inhibition [4, 7]: -2%
growth inhibition [4, 8]: -4%
growth inhibition ([4]; at 50.0 µM): -39.8%
growth inhibition [5, 7]: 1%
growth inhibition [5, 8]: -5%
growth inhibition ([5]; at 50.0 µM): -18.3%
growth inhibition [6, 7]: 2%
growth inhibition [6, 8]: -2%
growth inhibition ([6]; at 50.0 µM): 33.4%

COc1c(Cl)[c]([Hg][O]C(C)=O)c(NCC(C)=O)c(OC)[c]1[Hg][O]C(C)=O
growth inhibition [1, 7]: 80% (active)
growth inhibition [1, 8]: 94% (active)
growth inhibition ([1]; at 50.0 µM): 87.3% (active)
growth inhibition [2, 7]: 99% (active)
growth inhibition [2, 8]: 94% (active)
growth inhibition ([2]; at 50.0 µM): 90.5% (active)
growth inhibition [3, 7]: 99% (active)
growth inhibition [3, 8]: 95% (active)
growth inhibition ([3]; at 50.0 µM): 90.8% (active)
growth inhibition [4, 7]: 35%
growth inhibition [4, 8]: 95% (active)
growth inhibition ([4]; at 50.0 µM): 89.4% (active)
growth inhibition [5, 7]: 99% (active)
growth inhibition [5, 8]: 94% (active)
growth inhibition ([5]; at 50.0 µM): 89.4% (active)
growth inhibition [6, 7]: 95% (active)
growth inhibition [6, 8]: 94% (active)
growth inhibition ([6]; at 50.0 µM): 86.4% (active)
